From ChEMBL document CHEMBL1157539, “Thousands of chemical starting points for antimalarial lead identification” (Nature, 2010)

Legend:
Type in all cases: functional
Plasmodium falciparum [1] = assay: GSK_TCMDC: Inhibition of Plasmodium falciparum 3D7 in whole red blood cells, using parasite LDH activity as an index of growth. Test compounds present at 2uM
Plasmodium falciparum [2] = assay: GSK_TCMDC: Inhibition of Plasmodium falciparum Dd2 in whole red blood cells, using parasite LDH activity as an index of growth. Test compounds present at 2uM
HepG2 = assay: GSK_TCMDC: Percent inhibition of human HepG2 cell line. Test compounds present at 10uM.

## C=CCn1c(Cc2ccccc2)nnc1Sc1ccc(C#N)c([N+](=O)[O-])c1
Plasmodium falciparum [1]
  Inhibition: 86%
Plasmodium falciparum [2]
  Inhibition: 43%
HepG2
  Inhibition: 7%

## CCc1cn(CCCOC)c2ccc(C(=O)N[C@@H](Cc3ccccc3)[C@H](O)CNCc3cccc(C(F)(F)F)c3)cc12
Plasmodium falciparum [1]
  Inhibition: 93%
Plasmodium falciparum [2]
  Inhibition: 78%
HepG2
  Inhibition: 8%

## COc1cc(OC)cc(C(=O)Nc2ccc(Nc3nc(C)cc(N(C)C)n3)cc2)c1
Plasmodium falciparum [1]
  Inhibition: 100%
Plasmodium falciparum [2]
  Inhibition: 90%
HepG2
  Inhibition: 11%

## CN(C)CC(O)COc1ccc(Nc2ncc([N+](=O)[O-])c(Nc3ccccc3O)n2)cc1.O=C(O)C(F)(F)F (stereo not drawn)
Plasmodium falciparum [1]
  Inhibition: 100%
Plasmodium falciparum [2]
  Inhibition: 20%
HepG2
  Inhibition: 47%

## NC(=O)COc1c(C2CCN(CCN3CCC(CNC(=O)c4ccc(-c5ccc(C(F)(F)F)cc5)cc4)CC3)CC2)ccc2c1CCCC2
Plasmodium falciparum [1]
  Inhibition: 87%
Plasmodium falciparum [2]
  Inhibition: 68%
HepG2
  Inhibition: 32%

## Cl.c1cc(-c2cc3ccc(C4=NCCN4)cc3[nH]2)ccc1C1=NCCN1
Plasmodium falciparum [1]
  Inhibition: 97%
Plasmodium falciparum [2]
  Inhibition: 99%
HepG2
  Inhibition: 15%

## O=C(c1ccc(F)c(F)c1)N1CCOC(CCN2CCC(c3ccccc3)CC2)(c2ccc(Cl)c(Cl)c2)C1 (stereo not drawn)
Plasmodium falciparum [1]
  Inhibition: 89%
Plasmodium falciparum [2]
  Inhibition: 75%
HepG2
  Inhibition: 51%

## Cc1nc2ccc(-c3nc4cc(N)ccc4[nH]3)cc2[nH]1
Plasmodium falciparum [1]
  Inhibition: 94%
Plasmodium falciparum [2]
  Inhibition: 80%
HepG2
  Inhibition: 6%

## CC(C)c1ccc2c(c1)c(SC(C)(C)C)c(CC(C)(C)C#N)n2Cc1ccc(Cl)cc1
Plasmodium falciparum [1]
  Inhibition: 96%
Plasmodium falciparum [2]
  Inhibition: 95%
HepG2
  Inhibition: 0%

## Cl.O=c1cc(NCCCNCc2ccc(Cl)c(Cl)c2)[nH]c2ccc(Cl)cc12
Plasmodium falciparum [1]
  Inhibition: 100%
Plasmodium falciparum [2]
  Inhibition: 54%
HepG2
  Inhibition: 11%

## O=C(N[C@@H](Cc1ccccc1)[C@H](O)CNC1CCOCC1)c1cc(C2CCCC2)cc(N2CCCCS2(=O)=O)c1.O=CO
Plasmodium falciparum [1]
  Inhibition: 100%
Plasmodium falciparum [2]
  Inhibition: 98%
HepG2
  Inhibition: 3%

## CN(C)c1ccc(CN2CCC(CNC(=O)c3cc(-c4ccccc4F)cs3)C2)cc1.O=C(O)C(F)(F)F (stereo not drawn)
Plasmodium falciparum [1]
  Inhibition: 100%
Plasmodium falciparum [2]
  Inhibition: 33%
HepG2
  Inhibition: 35%

## O=C(CN1CCCC1)Nc1cccc(C(=O)Nc2cccc(C(F)(F)F)c2)c1
Plasmodium falciparum [1]
  Inhibition: 95%
Plasmodium falciparum [2]
  Inhibition: 83%
HepG2
  Inhibition: 9%

## Cc1[nH]c(C)c(-c2ccc(CCc3cccc(C(F)(F)F)c3)nc2)c(=O)c1Cl
Plasmodium falciparum [1]
  Inhibition: 99%
Plasmodium falciparum [2]
  Inhibition: 97%
HepG2
  Inhibition: 28%

## CCN(CCCN1CCCCC1)c1cc(C)nc(Nc2cc(Cl)cc(Cl)c2)n1.O=C(O)C(F)(F)F
Plasmodium falciparum [1]
  Inhibition: 100%
Plasmodium falciparum [2]
  Inhibition: 99%
HepG2
  Inhibition: 34%

## Cc1nc(-c2cccc(Nc3nccc(NCC(O)c4ccccc4)n3)c2)cs1 (stereo not drawn)
Plasmodium falciparum [1]
  Inhibition: 99%
Plasmodium falciparum [2]
  Inhibition: 82%
HepG2
  Inhibition: 43%

## COc1cccc2cc(C(=O)N[C@@H](CC(C)C)C(=O)N[C@H](C=NN3CCCC3=O)Cc3ccccc3)oc12
Plasmodium falciparum [1]
  Inhibition: 96%
Plasmodium falciparum [2]
  Inhibition: 80%
HepG2
  Inhibition: 5%

## FC(F)(F)c1ccc2[nH]c(-c3ccc(-c4cccc(CNCc5cnn(-c6ccccc6)n5)c4)cc3)nc2c1.O=C(O)C(F)(F)F
Plasmodium falciparum [1]
  Inhibition: 99%
Plasmodium falciparum [2]
  Inhibition: 83%
HepG2
  Inhibition: 19%

## O=C1c2cc(I)ccc2SC1c1ccccc1 (stereo not drawn)
Plasmodium falciparum [1]
  Inhibition: 96%
Plasmodium falciparum [2]
  Inhibition: 98%
HepG2
  Inhibition: 0%

## CNC(=O)C(C)N(c1ccc(Cl)cc1)c1nc(C(C)(C)C)cs1 (stereo not drawn)
Plasmodium falciparum [1]
  Inhibition: 99%
Plasmodium falciparum [2]
  Inhibition: 98%
HepG2
  Inhibition: 0%

## COc1ccc2nccc([C@@H](O)CNCCCN(C)CCOc3cc(F)cc(F)c3)c2c1.O=C(O)C(=O)O
Plasmodium falciparum [1]
  Inhibition: 99%
Plasmodium falciparum [2]
  Inhibition: 58%
HepG2
  Inhibition: 11%

## CCc1nc2c(N)nc(N)nc2nc1-c1ccc(OC)cc1
Plasmodium falciparum [1]
  Inhibition: 86%
Plasmodium falciparum [2]
  Inhibition: 0%
HepG2
  Inhibition: 44%

## Cl.N#Cc1ccc(CCNc2nccc(-c3cccc(CN4CCNCC4)c3)n2)cc1
Plasmodium falciparum [1]
  Inhibition: 83%
Plasmodium falciparum [2]
  Inhibition: 0%
HepG2
  Inhibition: 5%

## COc1ccc(CNC2CCN(C)CC2)cc1-c1ccc(S(=O)(=O)NC2CCC2)s1.O=C(O)C(F)(F)F
Plasmodium falciparum [1]
  Inhibition: 100%
Plasmodium falciparum [2]
  Inhibition: 94%
HepG2
  Inhibition: 32%

## Cl.N=C(NCCc1ccccc1Cl)c1ccc2ccccc2c1
Plasmodium falciparum [1]
  Inhibition: 88%
Plasmodium falciparum [2]
  Inhibition: 11%
HepG2
  Inhibition: 25%

## CN(C)CCCOc1cccc(NC(=O)Nc2ccc(-c3ccccc3)cc2)c1.O=C(O)C(F)(F)F
Plasmodium falciparum [1]
  Inhibition: 91%
Plasmodium falciparum [2]
  Inhibition: 14%
HepG2
  Inhibition: 9%

## O=C(Nc1cccc(Cl)c1Cl)NC1CCN(Cc2cccc(O)c2)CC1.O=C(O)C(F)(F)F
Plasmodium falciparum [1]
  Inhibition: 98%
Plasmodium falciparum [2]
  Inhibition: 1%
HepG2
  Inhibition: 1%

## O=C(N[C@@H](Cc1ccccc1)C(=O)NCc1cccc(C(F)(F)F)c1)c1ccc(O)c(-c2ccc(Cl)c(Cl)c2)c1
Plasmodium falciparum [1]
  Inhibition: 96%
Plasmodium falciparum [2]
  Inhibition: 97%
HepG2
  Inhibition: 0%

## CC(C)CC(=O)N1CCNC[C@@H]1C(=O)NCc1ccc(Cl)c(Cl)c1.O=C(O)C(F)(F)F
Plasmodium falciparum [1]
  Inhibition: 99%
Plasmodium falciparum [2]
  Inhibition: 16%
HepG2
  Inhibition: 0%

## COc1ccc(CNCc2ccc(-c3ccc(CNCCc4ccccc4)cn3)cc2)cn1.O=C(O)C(F)(F)F
Plasmodium falciparum [1]
  Inhibition: 97%
Plasmodium falciparum [2]
  Inhibition: 44%
HepG2
  Inhibition: 16%

## COc1cccc(-c2ccc(O)c(CNCCc3cccc(F)c3)c2)n1
Plasmodium falciparum [1]
  Inhibition: 96%
Plasmodium falciparum [2]
  Inhibition: 67%
HepG2
  Inhibition: 0%
